Bioassay records from PubChem.
Shiga toxin inh: A qHTS for Small Molecule Inhibitors of Shiga Toxin. Vero cells, Shiga toxin protein synthesis inhibition reporter. inhibition, % at 38.7 µM. hit rate 9.2% among 290,000. AID 2315, 2010; in the data active means inhibition mostly above about 28%, no sharp cut-off; inactive means mostly below about 43%; further: 0% is about no effect
CHX counter: Cycloheximide Counterscreen for Small Molecule Inhibitors of Shiga Toxin. cell reporter, cycloheximide protein synthesis inhibition counterscreen. max response, %. hit rate 12% among 300,000; in the data active means max response mostly above about 13%, no sharp cut-off; inactive means mostly below about 14%; further: read at 38.3 µM for the half of the compounds with a filed dose; 0% is about no effect
Pf growth 96h: Primary qHTS for delayed death inhibitors of the malarial parasite plastid, 96 hour incubation; P. falciparum luciferase reporter growth, 96 h; Potency, µM (titrated, usually from 28.7 µM), without a hit: top-dose activity change, negative = inhibition, most hits filed as inhibitors; hit rate 6.9% among 320,000; AID 504834, 2011; active means well fitted inhibition curve with a large enough effect; inconclusive means small, poorly fitted or top-dose-only effect, or another doubt; inactive means no such curve, though single readings can be large or run the other way; further: potency means the concentration at half of the fitted maximal effect; on the % scale 0 is the no-effect control and ±100 the full control effect
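Two-generation exposure (96 h) targets delayed-death phenotype. Reporter parasites carrying integrated firefly luciferase, in red cells at 2% hematocrit and 0.05% parasitemia final, kept at 37 C, 5% CO2; luminescence loss indicates inhibition.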
NS1 inh: qHTS Assay for Inhibitors of Influenza NS1 Protein Function | Potency, µM (series often up to 46.1 µM), for inactives: top-dose activity, positive = more growth | AID 2326, 2010 | hit rate 0.4% among 270,000; further: potency means the concentration at half of the fitted maximal effect; actives are rising curves; nearly all actives have a fitted effect of over 50% in size
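In this qHTS, NS1 from influenza A is expressed in budding yeast, where it slows growth. Cells are switched from glucose to 2% galactose medium (pH 6.0, -URA), treated with compound, and growth recovery is read at OD600.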
Pf growth 48h: Primary qHTS for delayed death inhibitors of the malarial parasite plastid, 48 hour incubation | P. falciparum luciferase growth in erythrocytes, 48 h | Potency, µM (series often up to 28.7 µM), without a hit: at the highest dose activity change, negative = inhibition, actives largely listed as inhibitors | hit rate 5.9% among 310,000; active means well fitted inhibition curve with a large enough effect; inconclusive means small, poorly fitted or top-dose-only effect, or another doubt; inactive means no such curve, though single readings can be large or run the other way; further: potency means the concentration at half of the fitted maximal effect; on the % scale 0 is the no-effect control and ±100 the full control effect
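Firefly luciferase activity from engineered P. falciparum reports growth; inhibitors lower the luminescent signal. Cultures contained 2% hematocrit erythrocytes at 0.1% final parasitemia.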
SARS PLpro yeast: qHTS of Yeast-based Assay for SARS-CoV PLP; S. cerevisiae expressing SARS-CoV PLpro, growth rescue; Potency, µM (titrated, usually from 32.9 µM), without a hit: at the highest dose activity, positive = growth rescue, hits mostly activators; hit rate 0.19% among 330,000; further: potency means the concentration at half of the fitted maximal effect; 0% is about no effect; nearly all actives have a fitted effect of over 55% in size
* marks the source's active call; other numbers are inactive results; ? = inconclusive; nt = not tested or not shown; [ ] = remark or other dose. Most compounds without a hit are left out; they make up all but 21% or so of the library. Unless noted, the call rests on the fitted dose curve.

SMILES	Shiga toxin inh	CHX counter	Pf growth 96h	NS1 inh	Pf growth 48h	SARS PLpro yeast
CCN1CCN(CCCNC(=O)CCC(=O)N2CCOc3ccccc32)CC1	-4	-3	-18%	-1%	6%	-1%
Cc1ccc(C)c(NC(=O)COC(=O)c2nc(Cl)ccc2Cl)c1	nt	nt	5%	nt	4%	-8%
CCOc1cc(CNc2ccc3c(c2)CCC3)ccc1OC	66	35*	-57%	4%	nt	7%
CCCNc1nc(C)c(C(C)=O)cc1C#N	-10	0	nt	4%	5%	-1%
COc1ccc(NS(=O)(=O)c2cc(NC(=O)c3ccco3)ccc2N2CCCC2)cc1	12	2	?	?	?	21%
COc1ccc(OCCOCCN2CCN(C)CC2)cc1	-1	-3	19%	18%	27%	-1%
O=C(NCC(=O)N1CCCCC1)c1sc2ccccc2c1Cl	nt	nt	17%	nt	-10%	-10%
O=C(CCS(=O)(=O)c1cccs1)N1CCN(c2ccc(F)cc2)CC1	79*	41*	16%	-11%	25%	-25%
CC1CCc2sc(C(=O)N/N=C/c3ccc([N+](=O)[O-])cc3)cc2C1 (stereo unspecified)	0	1	13%	-1%	-1%	-2%
O=C(/C=C/c1ccco1)NC(=S)Nc1nc(-c2ccc3ccccc3c2)cs1	-8	-1	?	18%	30%	8%
CCC(C)c1ccc2oc(-c3ccc(NC(=O)c4ncn[nH]4)cc3)nc2c1 (stereo unspecified)	41*	8	nt	-7%	?	-7%
CCCN1CN(Cc2ccco2)c2nc3ccccc3n2C1	49	36*	66%	-50%	8%	10%
CN(C(=O)c1ccc(=O)n(Cc2ccc(Cl)cc2)c1)c1ccccc1	24	-3	-22%	-4%	3%	-2%
N#CCCN(Cc1cccnc1)C(=S)NC(=O)c1ccccc1	nt	nt	nt	nt	nt	11%
CC(=O)Nc1ccc(/C(C)=N\NC(=O)c2ccc(-c3ccccc3)cc2)cc1	7	12	?	18%	0.66µM*	-1%
O=C(Nc1nnc(-c2ccc3c(c2)OCCO3)o1)C1CCCCC1	131*	43*	150%	nt	395%	-7%
CCN(CC)S(=O)(=O)c1ccc2nnn(O)c2c1	-2	6	26%	nt	6%	0%
O=C(NC(=S)NC1CCCCC1)c1ccc(F)cc1	117*	48*	-1%	-43%	-19%	3%
COc1ccc(NC(=S)Nc2ccccn2)cc1	135*	46*	39%	-10%	258%	26%
CCC(C)NC(=O)C1CC(c2cccc(OC)c2)=NO1 (stereo unspecified)	14	-4	10µM*	0%	9%	-1%
CSc1ccccc1NC(=O)Cn1c([N+](=O)[O-])cnc1C	-6	1	4%	5%	26%	22%
CC(/C=C/c1ccccc1)=N/O	22	19*	54%	0%	39%	-4%
COCCCNC(=O)Cn1cnc(C(=O)Nc2ccc(C)c(C)c2)n1	nt	nt	nt	nt	nt	18%
CN1C(=O)C(O)N=C(c2ccccc2)c2ccccc21 (stereo unspecified)	11	-1	20%	1%	2%	-1%
Cc1ccc(-n2nc(C)c(=O)c(-c3ccccc3)c2NC(=O)c2cccs2)cc1	31	-2	-16%	-5%	20%	0%
SMILES	Shiga toxin inh	CHX counter	Pf growth 96h	NS1 inh	Pf growth 48h	SARS PLpro yeast
Cn1c(=O)c2c(nc(CN3CCN(Cc4ccccc4)CC3)n2Cc2ccc(F)cc2)n(C)c1=O	-14	-2	?	-2%	7.4µM*	-1%
CC1(C)C(O)=C(c2nc3ccccc3[nH]2)C(=N)N1c1ccccc1	-13	-2	8.3µM*	7%	?	-1%
COc1ccc(OP(=O)(Nc2ccccc2)Nc2ccccc2)cc1	35	-3	nt	-36%	-7%	-2%
COc1ccccc1C(=O)NC(CCSC)C(=O)NCC(c1cccs1)N1CCOCC1 (stereo unspecified)	nt	nt	-3%	nt	?	2%
O=C(O)COn1c(-c2ccccc2)nc2ccc([N+](=O)[O-])cc21	49*	25*	7%	-4%	20%	-1%
Cc1cc(C(=O)NNC(=O)c2ccc(Cl)cc2Cl)c(C)o1	nt	nt	22%	nt	16%	-1%
O=C(COC(=O)c1ccc(O)cc1)Nc1ccc(Cl)cc1	52	31*	-4%	-3%	?	0%
CCOC(=O)C1CCCN(c2ccc(NC(=O)c3snc4c(=O)[nH]c(C)nc34)cc2)C1 (stereo unspecified)	-9	6	0.93µM*	17%	?	1%
C=CCn1c(Cc2cccs2)nnc1SCC(=O)c1ccc(F)cc1	29	15*	-33%	-10%	1%	-3%
